Test results: PMC5540273 (PLoS ONE, 2017)

System: T1, MINK
T1 construct: gene MINK1
Details: concentration: 1 μM, replicates: in singlicate; n = 1
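Further: KINOMEscan kinase panel screen.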

Row | SMILES | %Inh [%]
1 | O=C(Nc1n[nH]c2cc(-c3cccc(F)c3F)ccc12)C1CC1 [SB-733894] | 58
2 | Cc1csc(-c2nc(Nc3ccncc3)c3ccccc3n2)n1 [GW869640] | 55
3 | Cl.NC(=O)c1cccc(Nc2nccc(Nc3ccc(Oc4cccc(Cl)c4)c(Cl)c3)n2)c1 [GW659008] | 0
4 | O=C1NC(=O)C(N2CCc3ccccc32)=C1c1ccccc1Cl [SB-373598] | 4
5 | COC(=O)c1c(-c2ccccc2)c2cc(C(=O)O)ccc2c(=O)n1Cc1ccccc1 | 0
6 | Cc1cc(-c2ccc3c(c2)CC[C@@H](N[C@@H](C)c2ccccc2)C3)cnc1N.Cl [GW412617] | 40
7 | Nc1ncnc2[nH]c(-c3ccccc3)nc12 [AH5015] | 4
8 | O=C(Nc1n[nH]c2nc(-c3nccs3)c(Br)cc12)C1CC1 [SB-742251] | 20
9 | Cc1ccccc1-n1cnc2c(N)ncnc21 [SKF-97510] | 0
10 | Clc1cc(Cl)cc(Nc2ccnc(Nc3cc(Cl)cc(Cl)c3)n2)c1 [GSK175726] | 18
11 | Cn1ccc2ncnc(Oc3ccc(Nc4nc5ccccc5[nH]4)cc3)c21 | 0
12 | CCCc1ccc(S(=O)(=O)NC2CCN(c3ccnc(Nc4ccc(F)cc4)n3)C2)cc1 (stereo not shown) [GSK1379715] | 0
13 | COc1cc2nccc(Nc3ccc(NC(=O)c4ccc(C)cc4)c(O)c3)c2cc1OC.Cl [GW440132] | 0
14 | CCn1c(-c2ccccn2)nc2cnccc21 [SB-736398] | 0
15 | Cl.O=C(Nc1cccc(-c2nn3ncccc3c2-c2ccnc(Nc3cccnc3)n2)c1)c1c(F)cccc1F [GSK312879] | 0
16 | Cc1ccc(NC(=O)Nc2cccc(Cl)c2)cc1-c1ccc(C(=O)Nc2ccncc2)cc1 [GSK1398468] | 14
17 | O=C(Nc1ccc2c(c1)OCO2)NC1CCN(c2ccnc(Nc3ccc(F)cc3)n2)C1 (stereo not shown) [GSK1379724] | 0
18 | COc1ccc(Nc2nccc(NCCNC(=O)Nc3ccccc3F)n2)cc1 [GSK1379901] | 11
19 | COc1ccc(Nc2nccc(-c3cccc(NC(=O)c4cc5cc(F)ccc5[nH]4)c3)n2)cc1 [GSK1229782] | 55
20 | Cc1cc(N2Cc3ccccc3C2)nc(Nc2ccc(S(=O)(=O)N3CCOCC3)cc2)n1.Cl [GSK1669917] | 20
21 | COc1ccc(CNC(=O)NC2CCN(c3ccnc(Nc4cc(OC)c(OC)c(OC)c4)n3)C2)cc1 (stereo not shown) [GSK1379748] | 0
22 | Cc1ccc(-c2cc(-c3c[nH]nc3-c3ccccn3)ccn2)cc1 [GW684088] | 87
